Where “and” joins values, the source holds several entries; their conditions need not be identical. Identical values can stand only once. Inconclusive results are not listed. More than one record can exist for a structure, and the calls need not agree. Calls of active or inactive are those of the source. The calls were made as follows, unless noted: active = hit-call score of the fitted dose curve at least 0.9, where 1 is the maximum; inactive = score below 0.9.
What was measured:
[1] = ATG_NFI_CIS: Attagene CIS-FACTORIAL HepG2 Assay for human Nuclear Factor I (NFI) (AID 2282989); conditions: HepG2 cis-regulatory reporter, NFI response element transcription; actives raise or lower the signal
How it was run: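 HepG2 cells transiently transfected with cis-element-driven multiplexed reporter transcription units, dosed for 24 h. Reporter mRNA quantified by RT-PCR, fluorescent labelling, HpaI digestion and capillary electrophoresis; bidirectional fit versus DMSO baseline.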

[2] = molecular target: Myc proto-oncogene protein (Homo sapiens) (UniProt P01106); assay: ATG_Myc_CIS: Attagene CIS-FACTORIAL HepG2 Assay for human Myelocytomatosis (Myc) Proto-Oncogene Transcription Factor (AID 2282990); conditions: HepG2, Attagene cis-reporter transcription factor activity; actives raise or lower the signal
Sequence of Myc proto-oncogene protein (Homo sapiens) (P01106 whole entry, looked up): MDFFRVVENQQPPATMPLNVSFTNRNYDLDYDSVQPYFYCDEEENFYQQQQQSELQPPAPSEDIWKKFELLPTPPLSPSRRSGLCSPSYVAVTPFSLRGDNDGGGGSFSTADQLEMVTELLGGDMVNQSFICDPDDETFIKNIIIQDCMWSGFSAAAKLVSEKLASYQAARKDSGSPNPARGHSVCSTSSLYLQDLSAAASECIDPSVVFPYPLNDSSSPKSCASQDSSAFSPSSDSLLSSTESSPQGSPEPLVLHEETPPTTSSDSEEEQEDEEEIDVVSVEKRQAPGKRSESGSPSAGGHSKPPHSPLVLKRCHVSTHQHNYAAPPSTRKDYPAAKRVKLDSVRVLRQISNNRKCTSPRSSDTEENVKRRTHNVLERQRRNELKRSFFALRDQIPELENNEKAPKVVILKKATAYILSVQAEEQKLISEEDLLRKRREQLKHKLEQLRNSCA
How it was run: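 HepG2 cells transiently transfected with multiple cis-promoter-driven reporter transcription units, so endogenous TF activity is read. After 24 h compound exposure, reporter mRNA was quantified by RT-PCR, 6-FAM labelling, HpaI digestion and capillary electrophoresis; bidirectional fit versus DMSO.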

[3] = ATG_NF_kB_CIS: Attagene CIS-FACTORIAL HepG2 Assay for human Nuclear Factor Kappa B (NF-kB) (AID 2282991); conditions: HepG2 Attagene cis-factorial NF-kB reporter mRNA; actives raise or lower the signal
How it was run: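 Read-out: reporter transcript levels quantified by RT-PCR plus capillary electrophoresis of 6-FAM-labelled, HpaI-cut fragments. Transfected HepG2 cells, 24 h compound exposure, endogenous NF-kB-driven cis element; gain or loss scored versus DMSO.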

[4] = ATG_Oct_MLP_CIS: Attagene CIS-FACTORIAL HepG2 Assay for human Octamer-Binding Transcription Factor (Oct) (AID 2282993); conditions: HepG2 Attagene cis-factorial Oct reporter, mRNA; actives raise or lower the signal
How it was run: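 HepG2 cells transiently transfected with cis-promoter-driven multiplexed reporter transcription units, dosed for 24 h. Reporter mRNA quantified by RT-PCR, fluorescent labelling, HpaI digestion and capillary electrophoresis; bidirectional fits versus DMSO baseline.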

[5] = molecular target: Cellular tumor antigen p53 (Homo sapiens) (UniProt P04637); assay: ATG_p53_CIS: Attagene CIS-FACTORIAL HepG2 Assay for human p53 Transcription Factor (AID 2282994); conditions: HepG2 p53 cis-element reporter, Attagene mRNA; actives raise or lower the signal
Sequence of Cellular tumor antigen p53 (Homo sapiens) (P04637 whole entry, looked up): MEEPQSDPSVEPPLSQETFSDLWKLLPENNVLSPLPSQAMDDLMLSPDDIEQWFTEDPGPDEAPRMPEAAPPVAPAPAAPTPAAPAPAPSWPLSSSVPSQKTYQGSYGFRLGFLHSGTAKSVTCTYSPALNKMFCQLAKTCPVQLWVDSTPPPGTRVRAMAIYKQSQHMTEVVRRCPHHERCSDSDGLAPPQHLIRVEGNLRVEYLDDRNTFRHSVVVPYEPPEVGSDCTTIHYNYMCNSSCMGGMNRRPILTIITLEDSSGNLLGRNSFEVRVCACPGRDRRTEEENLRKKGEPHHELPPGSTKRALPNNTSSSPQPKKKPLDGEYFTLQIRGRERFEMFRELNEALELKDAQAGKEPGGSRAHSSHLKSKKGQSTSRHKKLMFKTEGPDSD
How it was run: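 Using HepG2 hepatoma cells carrying cis-acting multiplexed reporters, mRNA induction is detected after a 24 h exposure. Gain- and loss-of-signal responses are fitted relative to DMSO-treated cells.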

[6] = BSK_3C_TissueFactor: BioMAP Diversity Plus: 3C Assay for Tissue Factor Biomarker Activity (AID 2282997); conditions: BioMAP 3C HUVEC, tissue factor biomarker readout; actives raise or lower the signal
How it was run: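 ELISA read-out of Tissue Factor levels on human umbilical vein endothelium collected 24 h after chemical dosing. Gain or loss of signal was fitted relative to DMSO.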

[7] = BSK_3C_uPAR: BioMAP Diversity Plus: 3C Assay for Urokinase-type plasminogen activator receptor (uPAR) Biomarker Activity (AID 2282998); conditions: BioMAP 3C HUVEC, uPAR biomarker ELISA; actives raise or lower the signal
How it was run: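 Human umbilical vein endothelial primary cells were exposed to test chemical for 24 h. Cell-surface uPAR was then quantified by ELISA, and responses were fitted bidirectionally against DMSO as negative control and baseline.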

[8] = BSK_3C_VCAM1: BioMAP Diversity Plus: 3C Assay for Vascular cell adhesion molecule 1 (VCAM1) Biomarker Activity (AID 2282999); conditions: BioMAP 3C HUVEC, VCAM1 ELISA, cytokine-stimulated; actives raise or lower the signal
How it was run: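 Human umbilical vein endothelial cells were dosed with compound for 24 h, after which cell-surface VCAM-1 was quantified by ELISA. Bidirectional curve fitting used DMSO as negative control and activity baseline.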

[9] = BSK_4H_Eotaxin3: BioMAP Diversity Plus: 4H Assay for Eotaxin 3 Biomarker Activity (AID 2283000); conditions: primary human endothelial cells (HUVEC); actives raise or lower the signal
How it was run: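 Chemicals were added to human umbilical vein endothelium cultures, and Eotaxin-3 was quantified by ELISA at 24 h. Values were derived by bidirectional fitting with DMSO serving as negative control and activity baseline.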

[10] = molecular target: human Peroxisome Proliferator-activated Receptor alpha (PPARa), PPARA (gene 5465) (UniProt Q07869); assay: ATG_PPARa_TRANS: Attagene TRANS-FACTORIAL HepG2 Assay for human Peroxisome Proliferator-activated Receptor alpha (PPARa) (AID 2283001; active = hit-call score of the fitted dose curve at least 0.9, where 1 is the maximum)
Sequence of human Peroxisome Proliferator-activated Receptor alpha (PPARa), PPARA (gene 5465) (Q07869 whole entry, looked up, the tested form may be a part): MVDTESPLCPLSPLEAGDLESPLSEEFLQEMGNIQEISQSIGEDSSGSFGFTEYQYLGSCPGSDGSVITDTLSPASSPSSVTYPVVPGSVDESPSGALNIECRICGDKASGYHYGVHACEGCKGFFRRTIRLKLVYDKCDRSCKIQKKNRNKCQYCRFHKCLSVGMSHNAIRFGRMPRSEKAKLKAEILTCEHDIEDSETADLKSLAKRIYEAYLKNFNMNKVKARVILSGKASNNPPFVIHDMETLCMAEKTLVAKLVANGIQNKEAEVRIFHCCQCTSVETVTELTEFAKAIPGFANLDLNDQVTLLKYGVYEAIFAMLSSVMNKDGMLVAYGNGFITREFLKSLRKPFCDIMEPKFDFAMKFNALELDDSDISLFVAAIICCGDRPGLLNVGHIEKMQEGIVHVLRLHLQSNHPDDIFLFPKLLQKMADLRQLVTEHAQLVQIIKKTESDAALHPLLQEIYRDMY
How it was run: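 HepG2 cells transiently transfected with multiplexed GAL4-UAS reporter units and chimeric NR-Gal4 constructs were dosed for 24 h. Reporter mRNA was measured by RT-PCR with fluorescent labelling and capillary electrophoresis; gain of signal fitted against DMSO.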

[11] = molecular target: human Peroxisome Proliferator-activated Receptor delta (PPARd), PPARD (gene 5467) (UniProt Q03181); assay: ATG_PPARd_TRANS: Attagene TRANS-FACTORIAL HepG2 Assay for human Peroxisome Proliferator-activated Receptor delta (PPARd) (AID 2283002; active = hit-call score of the fitted dose curve at least 0.9, where 1 is the maximum)
Sequence of human Peroxisome Proliferator-activated Receptor delta (PPARd), PPARD (gene 5467) (Q03181 whole entry, looked up, the tested form may be a part): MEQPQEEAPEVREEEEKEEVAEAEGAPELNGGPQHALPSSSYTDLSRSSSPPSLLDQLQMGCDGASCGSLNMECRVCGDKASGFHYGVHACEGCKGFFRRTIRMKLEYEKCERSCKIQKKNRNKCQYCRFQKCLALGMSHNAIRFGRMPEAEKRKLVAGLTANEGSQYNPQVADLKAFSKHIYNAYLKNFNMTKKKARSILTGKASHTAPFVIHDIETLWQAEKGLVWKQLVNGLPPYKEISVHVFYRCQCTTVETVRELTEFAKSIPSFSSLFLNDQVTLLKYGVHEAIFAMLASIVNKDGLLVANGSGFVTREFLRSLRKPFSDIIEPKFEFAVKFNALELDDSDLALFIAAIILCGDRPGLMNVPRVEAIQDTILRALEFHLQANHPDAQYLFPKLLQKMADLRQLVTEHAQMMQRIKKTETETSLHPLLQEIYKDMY
How it was run: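 HepG2 cells transiently transfected with multiplexed GAL4-UAS reporter units and exogenous chimeric NR-Gal4 proteins; 24 h compound exposure. Reporter mRNA measured by RT-PCR, 6-FAM labelling, HpaI digestion and capillary electrophoresis; gain of signal versus DMSO.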

[12] = read-out: Intercellular Adhesion Molecule 1 (ICAM1), ICAM1 (gene 3383); assay: BSK_3C_ICAM1: BioMAP Diversity Plus: 3C Assay for Intercellular Adhesion Molecule 1 (ICAM1) Biomarker Activity (AID 2283003); conditions: primary human endothelial cells (HUVEC); actives raise or lower the signal
How it was run: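 Primary human umbilical vein endothelial cells in the BioMAP 3C system were exposed to chemicals for 24 h, then ICAM-1 was quantified by ELISA. Activity was fitted bidirectionally against the DMSO negative control baseline.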

[13] = molecular target: human Retinoic Acid Receptor beta (RARb), RARB (gene 5915) (UniProt P10826); assay: ATG_RARb_TRANS: Attagene TRANS-FACTORIAL HepG2 Assay for human Retinoic Acid Receptor beta (AID 2283004; active = hit-call score of the fitted dose curve at least 0.9, where 1 is the maximum)
Sequence of human Retinoic Acid Receptor beta (RARb), RARB (gene 5915) (P10826 whole entry, looked up): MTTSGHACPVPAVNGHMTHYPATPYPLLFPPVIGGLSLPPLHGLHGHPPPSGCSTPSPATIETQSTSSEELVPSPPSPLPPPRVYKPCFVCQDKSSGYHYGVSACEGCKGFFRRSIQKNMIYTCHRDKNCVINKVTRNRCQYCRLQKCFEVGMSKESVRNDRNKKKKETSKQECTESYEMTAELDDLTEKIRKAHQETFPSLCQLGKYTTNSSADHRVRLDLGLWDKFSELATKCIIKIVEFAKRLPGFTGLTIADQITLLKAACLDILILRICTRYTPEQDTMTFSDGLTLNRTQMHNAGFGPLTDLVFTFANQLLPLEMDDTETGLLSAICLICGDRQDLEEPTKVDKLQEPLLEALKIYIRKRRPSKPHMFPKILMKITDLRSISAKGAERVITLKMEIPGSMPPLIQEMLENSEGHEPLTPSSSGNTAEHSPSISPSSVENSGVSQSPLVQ
How it was run: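 Transient transfection of HepG2 with multiple reporter units → chemical dosing, 24 h → total RNA isolation → RT with oligo(dT) → reporter-specific PCR, 6-FAM primer extension, HpaI digest → capillary electrophoresis. Positive direction vs DMSO control.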

[14] = BSK_3C_Proliferation: Cell Proliferation Assessment in the BioMAP Diversity Plus: 3C Assay (AID 2283006); conditions: primary human endothelial cells (HUVEC);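 also: potency may reflect either rise or fall in cell number versus DMSO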
How it was run: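 Human umbilical vein endothelial cells were grown sub-confluent and exposed to chemical for 48 h, then fixed with 10% TCA and stained with 0.1% sulforhodamine B; absorbance at 560 nm gave relative cell number, fitted bidirectionally against DMSO baseline.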

[15] = molecular target: Nuclear receptor subfamily 1 group I member 2 (Homo sapiens) (UniProt O75469); assay: ATG_PXR_TRANS: Attagene TRANS-FACTORIAL HepG2 Assay for human Pregnane X Receptor (PXR) (AID 2283008; active = hit-call score of the fitted dose curve at least 0.9, where 1 is the maximum)
Sequence of Nuclear receptor subfamily 1 group I member 2 (Homo sapiens) (O75469 whole entry, looked up, the tested form may be a part): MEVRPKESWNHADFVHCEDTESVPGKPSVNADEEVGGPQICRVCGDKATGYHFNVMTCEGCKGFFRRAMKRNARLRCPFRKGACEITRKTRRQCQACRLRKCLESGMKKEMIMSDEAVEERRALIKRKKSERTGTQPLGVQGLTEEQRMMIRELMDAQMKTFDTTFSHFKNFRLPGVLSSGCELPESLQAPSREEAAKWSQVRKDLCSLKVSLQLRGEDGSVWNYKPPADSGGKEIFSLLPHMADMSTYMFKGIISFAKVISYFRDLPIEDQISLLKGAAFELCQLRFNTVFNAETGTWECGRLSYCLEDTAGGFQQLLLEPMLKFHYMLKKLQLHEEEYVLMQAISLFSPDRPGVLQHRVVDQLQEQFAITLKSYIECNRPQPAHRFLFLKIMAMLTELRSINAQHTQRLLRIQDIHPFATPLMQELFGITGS
How it was run: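 Fluorescence intensity of FAM-labelled, HpaI-digested reporter amplicons, separated by capillary electrophoresis, quantifies induction. HepG2 cells with PXR-Gal4 trans-reporter system were exposed 24 h; DMSO defines baseline.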

[16] = molecular target: human RAR-related Orphan Receptor beta (RORb), RORB (gene 6096) (UniProt Q92753); assay: ATG_RORb_TRANS: Attagene TRANS-FACTORIAL HepG2 Assay for human RAR-related Orphan Receptor beta (RORb) (AID 2283010; active = hit-call score of the fitted dose curve at least 0.9, where 1 is the maximum)
Sequence of human RAR-related Orphan Receptor beta (RORb), RORB (gene 6096) (Q92753 whole entry, looked up, the tested form may be a part): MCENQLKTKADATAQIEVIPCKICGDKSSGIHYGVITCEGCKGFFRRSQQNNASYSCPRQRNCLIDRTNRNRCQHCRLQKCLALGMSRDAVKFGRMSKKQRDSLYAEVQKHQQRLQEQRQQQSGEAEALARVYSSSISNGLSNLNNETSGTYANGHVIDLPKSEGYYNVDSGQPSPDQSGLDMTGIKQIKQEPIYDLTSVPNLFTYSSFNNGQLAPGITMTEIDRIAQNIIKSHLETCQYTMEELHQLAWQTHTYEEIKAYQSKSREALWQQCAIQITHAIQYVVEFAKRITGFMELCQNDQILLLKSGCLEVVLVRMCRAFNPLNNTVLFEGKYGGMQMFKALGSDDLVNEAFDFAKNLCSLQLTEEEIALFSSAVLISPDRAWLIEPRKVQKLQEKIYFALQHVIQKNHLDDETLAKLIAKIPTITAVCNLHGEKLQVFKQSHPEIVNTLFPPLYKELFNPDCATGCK
How it was run: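 HepG2 cells were transiently transfected with multiplexed GAL4-UAS reporter units expressing chimeric nuclear receptor–GAL4 proteins, then dosed for 24 h. Reporter mRNA was quantified by RT-PCR with fluorescent labelling and capillary electrophoresis; gain of signal was fitted relative to DMSO.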

[17] = ATG_NRF2_ARE_CIS: Attagene CIS-FACTORIAL HepG2 Assay for human Nuclear Factor Erythroid 2 Related Factor 2 (NFR2) response to Antioxidant Response Elements (ARE) (AID 2282992); conditions: HepG2 Attagene ARE/NRF2 reporter, transcription factor activity; actives raise or lower the signal;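 as to AC50: reporter mRNA level measured by RT-PCR and capillary electrophoresis fluorescence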
How it was run: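 Cis-factorial assay: transfected HepG2 reporter library, 24 h dosing, mRNA readout via RT-PCR/CE; DMSO-referenced bidirectional analysis.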

[18] = molecular target: Peroxisome proliferator-activated receptor gamma (Homo sapiens) (UniProt P37231); assay: ATG_PPARg_TRANS: Attagene TRANS-FACTORIAL HepG2 Assay for human Peroxisome Proliferator-activated Receptor-gamma (PPARg) (AID 2283007; active = hit-call score of the fitted dose curve at least 0.9, where 1 is the maximum)
Sequence of Peroxisome proliferator-activated receptor gamma (Homo sapiens) (P37231 whole entry, looked up, the tested form may be a part): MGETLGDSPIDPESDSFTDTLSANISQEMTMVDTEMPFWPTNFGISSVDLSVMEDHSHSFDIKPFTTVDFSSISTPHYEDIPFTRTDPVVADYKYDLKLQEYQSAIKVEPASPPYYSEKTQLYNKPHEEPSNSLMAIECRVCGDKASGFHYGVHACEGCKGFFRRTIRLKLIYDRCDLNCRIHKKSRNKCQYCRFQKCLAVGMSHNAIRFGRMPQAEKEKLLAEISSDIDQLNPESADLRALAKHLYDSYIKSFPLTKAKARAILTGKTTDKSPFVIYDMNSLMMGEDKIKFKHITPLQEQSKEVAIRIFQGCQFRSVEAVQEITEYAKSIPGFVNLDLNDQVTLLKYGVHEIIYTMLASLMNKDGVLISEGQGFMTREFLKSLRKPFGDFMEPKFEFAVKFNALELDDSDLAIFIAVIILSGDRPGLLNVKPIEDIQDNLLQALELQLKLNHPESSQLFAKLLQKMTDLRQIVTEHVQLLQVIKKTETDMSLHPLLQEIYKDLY
How it was run: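 Read-out: reporter mRNA induction, detected by fluorescence after RT-PCR and capillary electrophoresis. Transiently transfected human HepG2 liver cells carrying a chimeric NR-Gal4 construct were dosed for 24 h; activity was fitted upward relative to DMSO.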

[19] = molecular target: human Retinoic Acid Receptor gamma (RARg), RARG (gene 5916) (UniProt P13631); assay: ATG_RARg_TRANS: Attagene TRANS-FACTORIAL HepG2 Assay for human Retinoic Acid Receptor gamma (RARg) (AID 2283009; active = hit-call score of the fitted dose curve at least 0.9, where 1 is the maximum)
Sequence of human Retinoic Acid Receptor gamma (RARg), RARG (gene 5916) (P13631 whole entry, looked up, the tested form may be a part): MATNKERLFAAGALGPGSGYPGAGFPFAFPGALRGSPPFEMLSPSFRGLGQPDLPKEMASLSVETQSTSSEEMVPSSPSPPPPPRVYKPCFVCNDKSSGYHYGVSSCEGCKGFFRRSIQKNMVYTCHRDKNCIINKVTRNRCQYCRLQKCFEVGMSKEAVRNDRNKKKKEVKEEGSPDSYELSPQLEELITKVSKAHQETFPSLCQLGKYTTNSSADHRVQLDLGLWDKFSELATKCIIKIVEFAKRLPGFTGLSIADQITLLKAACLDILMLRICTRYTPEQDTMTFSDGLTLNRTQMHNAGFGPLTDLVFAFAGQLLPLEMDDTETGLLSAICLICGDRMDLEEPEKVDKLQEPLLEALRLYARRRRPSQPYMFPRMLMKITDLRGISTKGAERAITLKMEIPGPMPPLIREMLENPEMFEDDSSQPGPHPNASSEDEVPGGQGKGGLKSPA
How it was run: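 HepG2 cells transiently transfected with multiplexed reporter units expressing chimeric RARg-GAL4 and GAL4-UAS-driven reporters; 24 h compound exposure. Reporter mRNA quantified by RT-PCR with fluorescent labelling and capillary electrophoresis; gain-of-signal fitted relative to DMSO baseline.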

[20] = molecular target: Retinoic acid receptor alpha (Homo sapiens) (UniProt P10276); assay: ATG_RARa_TRANS: Attagene TRANS-FACTORIAL HepG2 Assay for human Retinoic Acid Receptor alpha (RARa) (AID 2283005; active = hit-call score of the fitted dose curve at least 0.9, where 1 is the maximum)
Sequence of Retinoic acid receptor alpha (Homo sapiens) (P10276 whole entry, looked up, the tested form may be a part): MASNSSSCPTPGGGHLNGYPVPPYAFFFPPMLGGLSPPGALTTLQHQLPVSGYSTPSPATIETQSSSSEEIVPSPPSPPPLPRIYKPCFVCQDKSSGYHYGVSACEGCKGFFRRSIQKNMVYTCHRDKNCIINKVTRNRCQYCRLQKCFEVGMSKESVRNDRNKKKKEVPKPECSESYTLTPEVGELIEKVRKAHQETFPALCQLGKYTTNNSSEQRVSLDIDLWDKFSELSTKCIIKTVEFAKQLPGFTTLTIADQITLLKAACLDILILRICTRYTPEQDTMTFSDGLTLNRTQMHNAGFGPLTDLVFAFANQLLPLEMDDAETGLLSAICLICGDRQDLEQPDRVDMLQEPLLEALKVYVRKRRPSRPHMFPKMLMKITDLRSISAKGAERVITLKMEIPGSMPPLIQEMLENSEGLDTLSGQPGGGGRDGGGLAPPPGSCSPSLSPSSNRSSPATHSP
How it was run: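 HepG2 cells transiently transfected with multiple reporter units expressing chimeric RARα-GAL4 fusion, with GAL4-UAS-driven reporters. After 24 h compound exposure, reporter mRNA induction quantified by RT-PCR and capillary electrophoresis with fluorescent labeling; gain-of-signal fitted relative to DMSO control.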

Measured: AC50

OCC(F)(F)C(F)(F)C(F)(F)C(F)(F)C(F)(F)C(F)(F)C(F)(F)C(F)(F)C(F)(F)C(F)(F)C(F)(F)F
active: [14] 141 nM and 224 nM
not listed: [17] | [18] | [19] | [20]
inactive: all other assays above

O=S(=O)(O)c1ccccc1
inactive: [1] | [2] | [3] | [17] | [4] | [10] | [18] | [15] | [19] | [16]

CCO[Si](CCC1CCC2OC2C1)(OCC)OCC (configuration not stated)
inactive: [1] | [2] | [3] | [17] | [4] | [10] | [11] | [20] | [18]

FCOC(C(F)(F)F)C(F)(F)F
inactive: [1] | [2] | [3] | [17] | [4] | [10] | [11] | [19] | [16]

COC(=O)C(F)(F)C(F)(F)C(F)(F)F
inactive: [1] | [2] | [3] | [4] | [5] | [10] | [11]

N=C(N)c1ccc(OCCCCCOc2ccc(C(=N)N)cc2)cc1
active: [3] 87.5 µM | [17] 0.732 µM | [4] 34.4 µM | [7] 7.78 µM | [14] 5.13 µM
inactive: [1] | [2] | [6] | [8] | [9] | [10] | [11] | [12]

CCc1ccccc1O
inactive: [1] | [2] | [3] | [4] | [11] | [19]
active: [17] 37.1 µM | [15] 15.7 µM

FC(OC(F)(F)C(F)(F)C(F)(F)F)C(F)(F)F (configuration not stated)
inactive: [1] | [2] | [3] | [17] | [4] | [5] | [11] | [16]

CC(C)CCOCCC(C)C
inactive: [1] | [2] | [3] | [17] | [4] | [5] | [20]

COCC1CCC(CO)CC1 (configuration not stated)
inactive: [1] | [2] | [3] | [17] | [4] | [5] | [18] | [15] | [19]

CCCCCCCCCCCC
active: [9] 30.2 µM | [14] 36.1 µM and 31 µM
inactive: [1] | [2] | [3] | [17] | [4] | [6] | [7] | [8] | [9] | [10] | [12] | [20] | [18] | [15] | [19]

CC(C)(C)c1ccc(CCC=O)cc1
active: [17] 130 µM | [5] 182 µM | [15] 29.3 µM
inactive: [1] | [2] | [3] | [4] | [18]

CCCCCc1ccc(O)cc1
active: [6] 12 µM | [7] 13.8 µM | [8] 23.7 µM | [9] 14.5 µM | [12] 15.9 µM | [14] 10.5 µM | [15] 20.7 µM
not listed: [17] | [18] | [19] | [20]
inactive: all other assays above
